Measurements published in PubChem BioAssay (NCATS).
Results filed as inconclusive are left out. Activity calls are given as the source filed them. Calls come from the whole dose curve; as a rule, active = well fitted cell-killing curve with a large enough effect; inconclusive = small, poorly fitted or top-dose-only effect, or effect the other way; inactive = flat fitted curve, though single readings scatter.

Test system: Tov112D
Test: Primary qHTS to identify gynecologic anti-cancer compounds using libraries of approved drugs and bioactive compounds (AID 1345084); note: nearly all actives have a fitted effect of over 55% in size
Conditions: Gynecologic cancer cell panel viability, ATPlite luminescence, 48 h; series mostly up to 57.5 µM; activity change, negative = cytotoxicity: at the top concentration
How it was run: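 Luminescence from the ATPlite ATP-monitoring reagent indicates viable cell number; lower signal means cytotoxicity. Cells received compound 16 h after seeding and were exposed for 48 h across five concentrations.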
% is set by controls: 0 for no effect and ±100 for the full control effect; potency is the fitted concentration of half-maximal effect.

| Structure (SMILES) | activity change, negative = cytotoxicity | Potency |
| --- | --- | --- |
| Cc1cc(N)c2cc(NC(=O)Nc3ccc4nc(C)cc(N)c4c3)ccc2n1 | -7.55% (inactive) | – |
| COc1ccc(OC)c(C(O)CNC(=O)CN)c1 (stereo unspecified) | 0.972% (inactive) | – |
| Cc1c(C(C)C)c(=O)n(-c2ccccc2)n1C | -0.488% (inactive) | – |
| N[C@H](Cc1c[nH]c2ccccc12)C(=O)O | -1.19% (inactive) | – |
| O=C(Nc1ccc(Oc2ccc(Cl)cc2)c(Cl)c1)c1cc(I)cc(I)c1O | -22.7% (inactive) | – |
| CN(C)C(=S)SC(=S)N(C)C | – | 28.2 µM (active) |
| CCC(C(=O)OCCN(CC)CC)c1ccccc1 (stereo unspecified) | 4.11% (inactive) | – |
| CCCN1CCCC[C@H]1C(=O)Nc1c(C)cccc1C | -0.0583% (inactive) | – |
| COc1cc(-c2ccc(=O)[nH]n2)ccc1OC(F)F | -6.19% (inactive) | – |
| Oc1ccc(O)cc1 | 4.71% (inactive) | – |
| CN1CCCC(CC2c3ccccc3Sc3ccccc32)C1 (stereo unspecified) | -23.9% (inactive) | – |
| CC(C)(C)CC(C)(C)c1ccc(OCCOCC[N+](C)(C)Cc2ccccc2)cc1 | -15.4% (inactive) | – |
| CO/N=C1\CN(c2nc3c(cc2F)c(=O)c(C(=O)O)cn3C2CC2)CC1CN (stereo unspecified) | -0.642% (inactive) | – |
| C/C=C(/C(=C/C)c1ccc(O)cc1)c1ccc(O)cc1 | -9.05% (inactive) | – |
| CCCSS/C(CCO)=C(\C)N(C=O)Cc1cnc(C)nc1N | 0.852% (inactive) | – |
| CCCCCCCCCCCCCCCC[N+](C)(C)CC | – | 28.2 µM (active) |
| CCCCCCCCCCCCCCCC[N+](C)(C)CCN(Cc1ccc(OC)cc1)c1ncccn1 | – | 20 µM (active) |
| Cc1ccc(O)c2ncccc12 | -1.93% (inactive) | – |
| Cc1c(C)n(CCN(C)C)c2ccc(C(=O)OCCN(C)C)cc12 | -6.77% (inactive) | – |
| CC1=C(C(=O)O)N2C(=O)[C@@H](NC(=O)[C@H](N)c3ccc(O)cc3)[C@H]2SC1 | 0.201% (inactive) | – |
| Nc1ccc(C(=O)Nc2ccccc2N)cc1 | -21.9% (inactive) | – |
| Cc1ccccc1C(=O)Nc1ccc(C(=O)N2CCCC(N(C)C)c3ccccc32)cc1 (stereo unspecified) | – | 8.91 µM (active) |
| CN(C/C=C/c1ccccc1)Cc1cccc2ccccc12 | -13.2% (inactive) | – |
| O=C1OC(c2ccc(O)cc2)(c2ccc(O)cc2)c2ccccc21 | 12.4% (inactive) | – |
| NC(=NCCCCCCN=C(N)/N=C(\N)Nc1ccc(Cl)cc1)/N=C(\N)Nc1ccc(Cl)cc1 | -0.659% (inactive) | – |
| COc1cccc2c1C(=O)c1c(O)c3c(c(O)c1C2=O)C[C@@](O)(C(C)=O)C[C@@H]3O[C@H]1C[C@H](N)[C@H](O)[C@H](C)O1 | – | 0.398 µM (active) |
